# Reference: paper PMC6664820, “Novel natural and synthetic inhibitors of solute carriers SGLT1 and SGLT2” (Pharmacology Research & Perspectives, 2019)
# Hit rate of the full screen: of about 1,900 compounds, about 40 (2%) showed an effect of 50% or more. What follows is part of a selection rich in strong results, with near analogues and random picks from the rest.
# Target: human SGLT1 (hSGLT1) (human, UniProt P13866)
# Assay: primary screen, percent of control activity; higher = less effect of the substance
# Parameters: single well
# Conditions: 50 µM
# Experimental: Two days before the assay, CHO‐wild type and CHO‐hSGLT1 cells were seeded in maintenance medium at 25 000 cells/well in clear‐bottom black 96‐well cell culture plates. Before the assay, cells were washed 3 times with 150 μL/well D‐glucose free DMEM with 0.3% (w/v) BSA. Library compounds at 50 μmol/L (singlicate) prepared in D‐glucose free DMEM with 160 μmol/L 1‐NBD‐glucose and 0.3% (w/v) BSA and negative controls (triplicate) were added at 100 μL/well and placed in a humidified incubator at 37°C with 5% CO2 for 90 minutes. Next, cells were washed 3 times with DMEM with 0.3% (w/v) BSA (150 μL/well). Care was taken to remove all medium after the last wash. Finally, 1‐NBD‐glucose was extracted from the cells by adding 10 μL/well isopropanol and orbital shaking for 5 minutes at 600 rpm, followed by incubation in the dark for 30 minutes. Fluorescence was measured on a Tecan Infinite M200 Microplate Reader (Tecan, Männedorf, Switzerland) with excitation at 445 nm and emission at 525 nm. The amount of 1‐NBD‐glucose taken up by the CHO‐wild type or CHO‐hSGLT1 cells in the presence or absence of test compounds was interpolated from 1‐NBD‐glucose calibration standards. The background uptake by CHO‐wild type was subtracted from the uptake by CHO‐hSGLT1. Background corrected uptake with test compound was expressed as a percentage of corrected uptake without test compound.
# human SGLT1 (hSGLT1), sequence (P13866 whole entry, looked up): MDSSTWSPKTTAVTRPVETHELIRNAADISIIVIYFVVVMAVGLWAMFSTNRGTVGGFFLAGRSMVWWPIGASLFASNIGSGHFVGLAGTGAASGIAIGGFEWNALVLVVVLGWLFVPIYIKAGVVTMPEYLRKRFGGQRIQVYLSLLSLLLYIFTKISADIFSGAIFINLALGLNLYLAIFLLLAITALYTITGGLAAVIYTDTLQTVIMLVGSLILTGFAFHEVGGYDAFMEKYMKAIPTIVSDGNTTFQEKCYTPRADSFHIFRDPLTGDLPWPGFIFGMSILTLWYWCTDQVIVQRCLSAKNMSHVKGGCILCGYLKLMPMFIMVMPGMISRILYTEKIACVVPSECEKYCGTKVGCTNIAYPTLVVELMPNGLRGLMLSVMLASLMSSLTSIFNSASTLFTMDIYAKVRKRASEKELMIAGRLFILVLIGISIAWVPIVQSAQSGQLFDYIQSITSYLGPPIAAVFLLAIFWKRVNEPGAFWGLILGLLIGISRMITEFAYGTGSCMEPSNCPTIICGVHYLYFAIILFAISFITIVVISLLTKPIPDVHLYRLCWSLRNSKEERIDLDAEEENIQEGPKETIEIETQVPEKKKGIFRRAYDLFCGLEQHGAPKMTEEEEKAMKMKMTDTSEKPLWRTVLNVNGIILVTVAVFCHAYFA
row,Compound,NORMALIZED SGLT1 ACTIVITY (%)
1,CC(CN(C)C)CN1c2ccccc2CCc2ccccc21.O=C(O)/C=C\C(=O)O (centres unmarked),51
2,O=S(=O)(O)O.Oc1cccc2cccnc12,127
3,COC(=O)[C@H]1[C@H]2C[C@H]3c4[nH]c5ccccc5c4CCN3C[C@H]2CC[C@@H]1O.Cl,110
4,O=C(Cc1ccccc1)NO,95
5,CC(=O)Nc1ccccc1,112
6,CCCCCCCCCCCCC[N+](C)(C)Cc1ccccc1.[Cl-],40
7,C[C@@H]1[C@H]2[C@H](O[C@@H]3O[C@H](CO)[C@@H](O)[C@H](O)[C@H]3O)OC=C(C(=O)O)[C@H]2C[C@@H]1O,123
8,CC(CN1c2ccccc2Sc2ccccc21)N(C)C.Cl (centres unmarked),87
9,Oc1c(Cl)cc(Cl)c(Cl)c1Cc1c(O)c(Cl)cc(Cl)c1Cl,-43
10,O=C(O)c1cccnc1C(=O)O,124
11,CCCCC[C@H]1C(=O)O[C@H](C)[C@H](NC(=O)c2cccc(NC=O)c2O)C(=O)O[C@@H](C)[C@@H]1OC(=O)CC(C)C,220
12,COC(=O)C1[C@H]2C[C@H]3c4[nH]c5ccccc5c4CCN3C[C@@H]2CC[C@@H]1O.Cl (some centres unmarked),120
13,COc1ccc(/C=C/c2cc(O)cc(O)c2)cc1,198
14,COc1ccc2cc([C@H](C)CO)ccc2c1,111
15,Cl.Clc1ccc(C(OCCN2CCCCC2)c2ccccc2)cc1 (centres unmarked),37
16,CCCCC1=NC2(CCCC2)C(=O)N1Cc1ccc(-c2ccccc2-c2nnn[nH]2)cc1,117
17,N#Cc1c(Cl)c(Cl)c(Cl)c(C#N)c1Cl,76
18,COC(=O)[C@@]1(C)CCC[C@]2(C)c3ccc(O)c(C(C)C)c3CCC12 (some centres unmarked),138
19,CS(=O)(=O)O.OC(CCN1CCCCC1)(c1ccccc1)c1ccccc1,101
20,Cl.Cl.O=C(O)COCCN1CCN(C(c2ccccc2)c2ccc(Cl)cc2)CC1 (centres unmarked),141
21,Cn1c(=O)[nH]c2ncn(C)c2c1=O,164
22,N#Cc1ccc2c(c1)N(CCCN1CCC(O)CC1)c1ccccc1S2,75
23,COc1ccc(C(=O)c2ccccc2)c(O)c1,26

row,Compound,NORMALIZED SGLT1 ACTIVITY (%)
1,C1CCC(C(CC2CCCCN2)C2CCCCC2)CC1.O=C(O)/C=C\C(=O)O (centres unmarked),1
2,NS(=O)(=O)c1cc2c(cc1C(F)(F)F)NC(Cc1ccccc1)NS2(=O)=O (centres unmarked),125
3,Oc1ccc(Cl)cc1Cc1cc(Cl)ccc1O,590
4,CC(NCCC(c1ccccc1)c1ccccc1)c1ccccc1.Cl (centres unmarked),48
5,CC(C)CC(N(C)C)C1(c2ccc(Cl)cc2)CCC1.Cl (centres unmarked),28
6,CC(=O)Oc1ccc(Cl)c2cccnc12,202
7,COc1cc2ccc(=O)oc2c(OC)c1OC,257
8,CC(=O)/C(=C\c1ccccc1)CC(=O)O,142
9,Cc1c(O)c(C(=O)CC(C)C)c2oc3c(C(=O)CC(C)C)c(O)c(C)c(O)c3c2c1O,107
10,CCN(CC)CC(=O)Nc1c(C)cccc1C.Cl,72
11,CN(C)CCCN1c2ccccc2Sc2ccccc21.Cl,38
12,O=[N+]([O-])c1ccc(O)c([N+](=O)[O-])c1,145
13,COc1ccc(C[C@H](N)C(=O)N[C@@H]2[C@@H](CO)OC(n3cnc4c(N(C)C)ncnc43)[C@@H]2O)cc1.Cl.Cl (some centres unmarked),116
14,CCCCCCCCCc1ccc(O)cc1,107
15,C=C1C(C2(C)C=CC(=O)C(C)(C)C2CC(=O)OC)CC[C@@]2(C)[C@H](c3ccoc3)OC(=O)C3OC132 (some centres unmarked),86
16,C[C@@H]1CC[C@@]2(NC1)O[C@H]1C[C@H]3C4CC=C5C[C@@H](O)CC[C@]5(C)C4CC[C@]3(C)C1[C@@H]2C (some centres unmarked),109
17,Oc1ccc(Cl)c2cccnc12,208
18,O=C1C=CC(=C(c2ccc(O)cc2)c2ccc(O)cc2)C=C1,78
19,CN(C)CCCN1c2ccccc2Sc2ccc(C(F)(F)F)cc21.Cl,62
20,C[C@H](COc1ccccc1)N[C@H](C)[C@H](O)c1ccc(O)cc1.Cl,119
21,O=C1c2ccccc2C(=O)C1c1ccccc1,111
22,CCCCCNC(=N)N/N=C/c1c[nH]c2ccc(OC)cc12.O=C(O)/C=C\C(=O)O,141
23,COc1ccc(C(=O)CC(=O)O)c2c1C=CC(C)(C)O2,115

row,Compound,NORMALIZED SGLT1 ACTIVITY (%)
1,CN(C)c1ccc(C(=C2C=CC(=[N+](C)C)C=C2)c2ccc(N(C)C)cc2)cc1.[Cl-],43
2,Nc1ccc(S(=O)(=O)NC(=O)c2ccccc2)cc1,100
3,CC(=O)O[C@@H]1c2c(ccc3ccc(=O)oc23)OC(C)(C)[C@@H]1OC(=O)CC(C)C,51
4,CCCCCCCCCN1C[C@H](O)[C@@H](O)[C@H](O)[C@H]1CO,83.2
5,Cc1cc(O)c2c(c1O)C(=O)c1c(O)cc(C)c(O)c1C2=O,127
6,O=C1CN(/N=C/c2ccc(-c3ccc([N+](=O)[O-])cc3)o2)C(=O)[N-]1.[Na+],103
7,CN[C@@H]1[C@@H](O)C(OC2[C@@H](N)C[C@@H](N)[C@H](O[C@H]3O[C@H](C(C)O)[C@@H](O)[C@H](O)[C@H]3N)[C@H]2O)OC[C@]1(C)O.O=S(=O)(O)O.O=S(=O)(O)O (some centres unmarked),82
8,CCCc1nc2c(C)cc(-c3nc4ccccc4n3C)cc2n1Cc1ccc(-c2ccccc2C(=O)O)cc1,171
9,Cl.O=C(O)C1=CCNCC1,111
10,CC(=O)O[C@@H]1CC2C(C)(C)C(=O)C3OC3[C@]2(C)C2CC[C@@]3(C)[C@H](c4ccoc4)OC(=O)C4OC43[C@@]21C (some centres unmarked),138
11,Cl.Cl.N=C(NCCCCCCNC(=N)NC(=N)Nc1ccc(Cl)cc1)NC(=N)Nc1ccc(Cl)cc1,25
12,Nc1ccn(C2O[C@H](CO)[C@@H](O)[C@H]2O)c(=O)n1 (some centres unmarked),107
13,Cc1cccc(C)c1NC(=O)C1CCCCN1C.Cl (centres unmarked),83
14,CSc1ccc2c(c1)C(N1CCN(C)CC1)Cc1ccccc1S2.O=C(O)/C=C\C(=O)O (centres unmarked),115
15,O=C(O)c1cn(C2CC2)c2cc(N3CCNCC3)c(F)cc2c1=O,76
16,COc1cc(S(C)=O)ccc1-c1nc2cccnc2[nH]1 (centres unmarked),237
17,O=c1ccc2cc(O)c(O)cc2o1,134
18,CC1=C(/C=C/C(C)=C/C=C/C(C)=C/C=C/C=C(C)/C=C/C=C(C)/C=C/C(=O)[C@]2(C)C[C@@H](O)CC2(C)C)C(C)(C)C[C@H](O)C1,103
19,CNC(=O)O/N=C(/C)SC,76
20,O=C(O)c1cc(O)c(=O)c2c(O)c(O)ccc2c1,141
21,CC(CCc1ccccc1)NCC(O)c1ccc(O)c(C(N)=O)c1.Cl (centres unmarked),76
22,Cc1nc2ccccn2c(=O)c1CCN1CCC(C(=O)c2ccc(F)cc2)CC1,129
23,CCOP(=S)(OCC)SCn1c(=O)oc2cc(Cl)ccc21,57

row,Compound,NORMALIZED SGLT1 ACTIVITY (%)
1,CC(C)[N+]1(C)C2CC[C@@H]1C[C@@H](OC(=O)C(CO)c1ccccc1)C2.[Br-] (some centres unmarked),83
2,CN(C)CCC=C1c2ccccc2C=Cc2ccccc21.Cl,50
3,CO/N=C1\CN(c2nc3c(cc2F)c(=O)c(C(=O)O)cn3C2CC2)CC1CN.CS(=O)(=O)O (centres unmarked),157
4,CN(C)CCCN1c2ccccc2Sc2ccc(Cl)cc21,60
5,CN1CCCN=C1COC(=O)C(O)(c1ccccc1)C1CCCCC1.Cl (centres unmarked),43
6,C=C[C@H]1CN2CC[C@H]1C[C@H]2[C@H](O)c1ccnc2ccccc12,77
7,COc1cc2c(cc1O)C(Cc1ccc(O)cc1)N(C)CC2 (centres unmarked),89
8,CC[C@H](C)[C@H](N)C(=O)N1CCC[C@H]1C(=O)N[C@H](C(=O)O)[C@@H](C)CC,98
9,Cl.OC(CCN1CCCCC1)(c1ccccc1)C1CCCCC1 (centres unmarked),69
10,O=c1c(O)cccc2cc(O)c(O)c(O)c12,137
11,CO[C@@]1(NC(=O)C(C(=O)[O-])c2ccc(O)cc2)C(=O)N2C(C(=O)[O-])=C(CSc3nnnn3C)CO[C@@H]21.[Na+].[Na+] (some centres unmarked),97
12,CNC(C)[C@H](O)c1ccccc1.Cl (some centres unmarked),106
13,Cl.N=C(N)NC(=N)Nc1ccccc1,136
14,O=[N+]([O-])O[C@H]1CO[C@H]2[C@@H]1OC[C@H]2O[N+](=O)[O-],100
15,CC(C)CCCC(C)C1CCC2C3CC(=O)[C@H]4C[C@@H](O)CC[C@]4(C)C3CC[C@]12C (some centres unmarked),107
16,Cn1nnnc1SCC1=C(C(=O)[O-])N2C(=O)C(NC(=O)C(O)c3ccccc3)C2SC1.[Na+] (centres unmarked),150
17,C[N+](C)(C)CCCCCC[N+](C)(C)C.[Br-].[Br-],95
18,Oc1cc(O)cc(/C=C/c2ccccc2)c1,39
19,CC(CCC(=O)O)[C@H]1CCC2C3C(C[C@H](O)[C@@]21C)[C@@]1(C)CC[C@@H](O)C[C@H]1C[C@H]3O (some centres unmarked),89
20,COc1ccc2c(c1)[C@@]1(C)CC[C@@H](O)C[C@@H]1CC2,116
